The list is not random: actives were taken first. Their share in the collection is about 9.2%.
ELG1 DNA repair: qHTS screen for small molecules that inhibit ELG1-dependent DNA repair in human embryonic kidney (HEK293T) cells expressing luciferase-tagged ELG1 | 330,000 compounds, 2.3% hits | Potency, µM (doses to about 46.1 µM), for the others: top-dose activity change, negative = inhibition, hits mostly inhibitors | AID 504467, 2011 | HEK293T ELG1-luciferase reporter, luminescence, 16 h; DNA damage induced by 5-fluorouridine; note: % is set by controls: 0 for no effect and ±100 for the full control effect; nearly all actives have a fitted effect of over 55% in size
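In this reporter screen, reduction of luminescence relative to DMSO vehicle indicated activity. Compounds and 5-fluorouridine were added together to 2,000 cells per well, incubated for 16 hr at 37 °C, then developed with ONE-Glo.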
Rab9 promoter act: qHTS Assay for Rab9 Promoter Activators; Huh7 Rab9 promoter-luciferase reporter, luminescence, 24 h; Potency, µM (series often up to 9.22 µM), for inactives: at the highest dose activation, negative = inhibition, hits mostly activators; 320,000 compounds, 2.8% hits; AID 485297, 2010; note: % of control where 0% means no effect; nearly all actives have a fitted effect of over 60% in size
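Luminescence from Amplite-detected luciferase (10 minutes, ambient) reports Rab9 promoter activation. Before that, stable Rab9-luciferase Huh7 cells (1500/well, reduced-serum OP-MEM I plus 10% FBS) were exposed to compound for 24 hours at 37C.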
FLuc counter: qHTS profiling assay for firefly luciferase inhibitor/activator using purifed enzyme and Km concentrations of substrates (counterscreen for miR-21 project); Luciferin 4-monooxygenase (Photinus pyralis), P08659; purified FLuc, Km substrates, luminescence inhibition; Potency, µM (titrated, usually from 57.5 µM), for inactives: top-dose activity change, negative = inhibition, actives largely listed as inhibitors; 360,000 compounds, 6.9% hits;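 note: plate controls were vehicle for no effect and reference inhibitor for full effect; nearly all actives have a fitted effect of over 55% in size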
Target sequence (P08659 whole entry, looked up): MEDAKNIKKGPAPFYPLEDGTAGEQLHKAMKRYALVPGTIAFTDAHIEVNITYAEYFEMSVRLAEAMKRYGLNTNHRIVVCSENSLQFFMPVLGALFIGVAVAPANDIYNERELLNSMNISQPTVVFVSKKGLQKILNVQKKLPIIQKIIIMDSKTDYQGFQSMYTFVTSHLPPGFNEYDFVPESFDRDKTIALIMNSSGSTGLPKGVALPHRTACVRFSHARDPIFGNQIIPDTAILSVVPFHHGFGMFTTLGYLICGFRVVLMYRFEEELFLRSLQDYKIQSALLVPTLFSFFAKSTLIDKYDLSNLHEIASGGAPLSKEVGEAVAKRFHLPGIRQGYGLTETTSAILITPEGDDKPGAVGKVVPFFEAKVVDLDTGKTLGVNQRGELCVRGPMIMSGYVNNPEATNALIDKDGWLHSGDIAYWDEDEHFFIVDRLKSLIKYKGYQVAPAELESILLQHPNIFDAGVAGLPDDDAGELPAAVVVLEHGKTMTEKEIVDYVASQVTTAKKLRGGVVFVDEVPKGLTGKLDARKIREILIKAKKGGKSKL
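Purified P. pyralis luciferase (10nM final) with 10uM D-luciferin and 10uM ATP (Km levels) in 50mM Tris acetate pH 7.5, 10mM Mg acetate, 0.01% Tween-20, 0.05% BSA; qHTS 6-point titration, ~60 µM downward; luminescence read.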
ELG1 genotoxic: qHTS screen for small molecules that induce genotoxicity in human embryonic kidney (HEK293T) cells expressing luciferase-tagged ELG1 | 330,000 compounds, 1.3% hits | Potency, µM (doses to about 46 µM), inactives show top-dose activity change, positive = activation, hits mostly activators | HEK293T ELG1-luciferase reporter, luminescence, 16 h; note: % of control where 0% means no effect; nearly all actives have a fitted effect of over 60% in size
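HEK293T cells expressing luciferase-tagged ELG1 were treated with compound or DMSO for 16 hr at 37°C. Luciferase activity was then read after 30 min with ONE-Glo at room temperature; rising signal flags genetic stress.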
SMN2 splice enh: qHTS Assay for Enhancers of SMN2 Splice Variant Expression; HEK293 SMN2-luciferase splicing reporter, luminescence, 30-36 h; Potency, µM (titrated, usually from 46.1 µM), without a hit: top-dose activity change, positive = activation, actives largely listed as activators; 210,000 compounds, 2.8% hits; note: % of control where 0% means no effect; nearly all actives have a fitted effect of over 55% in size
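HEK293 cells carry an SMN2 minigene-luciferase reporter in which exon 7 inclusion puts luciferase in frame. Cells were seeded at 2000 cells/well, attached for 10-12 hours, then exposed to compounds for 30-36 hours at 37C before ONE-Glo luminescence.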
NPC1 prom act: qHTS Assay for NPC1 Promoter Activators; AID 485313, 2010; Potency, µM (titrated, usually from 9.22 µM), inactives show at the highest dose activation, most hits filed as activators; Huh7 NPC1 promoter luciferase reporter, 24 h; 320,000 compounds, 2.4% hits; note: % of control where 0% means no effect; nearly all actives have a fitted effect of over 60% in size
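Huh7 cells stably carrying NPC1 promoter–luciferase, plated in Opti-MEM with 10% FBS for 2 h, were exposed to compound in DMSO for 24 h at 37 °C; luciferase reagent was added for 10 min and luminescence read.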
Active calls of the source: *; ? = inconclusive; / = no result given; [ ] = another dose, or the depositor's remark. Calls come from the whole dose curve; as a rule, active = well fitted curve in the direction sought with a large enough effect; inconclusive = small, poorly fitted or top-dose-only effect, or another doubt; inactive = no such curve, though single readings can be large; an effect the other way counts as inactive or inconclusive. Potency is the fitted concentration of half-maximal effect.

SMILES	ELG1 DNA repair	Rab9 promoter act	FLuc counter	ELG1 genotoxic	SMN2 splice enh	NPC1 prom act
CC(=O)Nc1nc2c(s1)CCc1ccccc1-2	?	3%	?	0%[9.26 µM]	/	14%
COc1ccccc1N1CCN(C(=O)c2cccc3c(=O)c(C)c(-c4ccccc4)oc23)CC1	21µM*	3%	0%	-10%	-3%	-4%
Cc1ccc(N/N=C(\C#N)C(=N)N2CCCCC2)cc1	?	0.5µM*	5.4µM*	?	/	0.45µM*
CCOC(=O)c1[nH]c2ccc(C)cc2c1NC(=O)CN1CCCCC1	?	1%	1%	-8%	5%	1%
CCC(CC)C(=O)Nc1ccc(-c2cn3cccnc3n2)cc1	?	13%	?	6%	14%	5%
CCCCN(C)Cc1cc(=O)oc2ccc3ccccc3c12	?	3%	3%	0%	/	0%
O/N=C/c1ccccc1OCc1ccccc1Cl	?	1%	-5%	2%	1%	3%
CCc1cc2c(=O)c(-c3nc4ccccc4n3C)c(COCC(=O)O)oc2cc1O	13%	11%	1%	-2%	11%	2%
COc1ccc(CCNC(=O)C(C)SCC(=O)Nc2ccc(F)cc2)cc1 (stereo unspecified)	2%	/	/	2%	/	/
Cc1cccc(-c2nnc(SCC(=O)NC3CC3)n2C)c1	-11%	-19%	0%	17%	/	-11%
COc1ccc(O)c(C(=O)/C=C/c2cc3ccccc3o2)c1	/	-7%	?	/	/	-2%
Cc1ccc(Cl)c(OCC(=O)Nc2cccnc2)c1	?	8%	15µM*	?	/	?
CCc1ccc(NC(=O)C2C3/C=C\CCCCC32)cc1 (stereo unspecified)	?	3.2µM*	?	?	11µM*	4.5µM*
CCOC(=O)c1sc(=NC(=O)c2ccc(Cl)s2)n(C)c1C	?	?	0.67µM*	1.2µM*	7.9µM*	?
Cc1cc(Br)ccc1NC(=O)CN(C)C(=O)c1cc(S(=O)(=O)N(C)C)ccc1N1CCCC1	-12%	-2%	6%	-5%	/	-2%
COc1ccc(/C(C)=N\O)cc1OC	-3%	-3%	0%	1%	/	-1%
COc1ccc(OC)c(C2NC(=O)NC(C)=C2C(=O)Nc2ccc(F)cc2)c1 (stereo unspecified)	/	/	-7%	/	9%	/
CC(Cl)c1cc(-c2ncc(C(F)(F)F)cc2Cl)no1 (stereo unspecified)	-14%	2%	?	7%	7%	-2%
COc1ccc(S(=O)(=O)N2CCN(Cc3nc4ccc(C)cc4o3)CC2)cc1OC	/	/	-8%	/	/	/
C=CCc1ccc(OCCCOc2ccc(C)c(C)c2)c(OC)c1	8%	-4%	-8%	-2%	-12%	0%
CCC1CN(C(=O)Nc2ccccc2F)c2cc(C)ccc2O1 (stereo unspecified)	/	/	0%	/	/	/
Cc1cccc(NC(=O)CNC(=O)Cn2cc(C(F)(F)F)cc(Cl)c2=O)c1C	22%	-3%	-1%	5%	/	1%
COc1cc(/C=N/Nc2ccc(C(=O)O)cc2)ccc1O	?	?	1.9µM*	?	?	?
CCCCNC(=O)C1CC(c2cccc([N+](=O)[O-])c2)=NO1 (stereo unspecified)	?	2.8µM*	11µM*	?	?	2.8µM*
Cc1ccc(-c2cc(C(=O)N3CCOCC3)c3ccccc3n2)cc1	12%	18%	11µM*	25%	13%	7%
SMILES	ELG1 DNA repair	Rab9 promoter act	FLuc counter	ELG1 genotoxic	SMN2 splice enh	NPC1 prom act
CCOC(=O)c1cnn(-c2nc(-c3ccc(C)cc3)cs2)c1C(F)(F)F	0%	-5%	-15%	1%	4%	2%
Cc1ccc2sc(-c3ccc(NC(=O)CCN4C(=O)c5ccccc5C4=O)cc3)nc2c1	?	0.28µM*	11µM*	4.6µM*	0.4µM*	0.5µM*
CCc1ccc(NC(=O)C(C)n2nnc3sc(-c4ccccc4)cc3c2=O)cc1 (stereo unspecified)	/	/	-16%	/	10%	/
O=C(Nc1nc(-c2ccc(F)cc2)cs1)C1CCN(C(=O)c2ccc(F)cc2)CC1	18µM*	-16%	-12%	-9%	/	-17%
O=C(Nc1ccc(F)c(Cl)c1)C1CCCCC1	3%	7%	-18%	-1%	/	1%
CN(CC(=O)Nc1ccc(N2CCOCC2)cc1)C(=O)c1cc(S(=O)(=O)N(C)C)ccc1Cl	?	0%	15µM*	13%	/	-2%
O=C(/C=C/c1ccco1)NC(=S)Nc1cccc(C(=O)O)c1	?	2.8µM*	11µM*	?	/	4µM*
COc1cccc(-n2c(-c3ccco3)nc3c(cnn3-c3ccccc3C)c2=O)c1	/	/	-2%	/	?	/
CC(C)C(NS(=O)(=O)c1ccc2c(c1)oc(=O)n2C)C(=O)NCCc1ccccc1 (stereo unspecified)	/	/	-3%	/	-5%	/
O=C1c2ccccc2S(=O)(=O)N1Cc1nnc(-c2ccccc2Br)o1	18%	1%	21µM*	3%	-6%	8%
COc1cc(/C=C2\SC(N)=NC2=O)cc(Br)c1O	?	-3%	-10%	2%	/	0%
Cc1ccc(NS(=O)(=O)c2ccc(C(=O)N3CC(C)CC(C)C3)cc2)cc1 (stereo unspecified)	-6%	-6%	-6%	-1%	/	-6%
O=S1(=O)c2cccc3cccc(c23)N1Cc1nnc(-c2ccccc2Br)o1	23µM*	3%	-1%	-2%	-45%	3%
COc1ccc(C(=O)C[n+]2ccc3ccccc3c2C)cc1	1%	1µM*	-17%	1%	/	?
COc1ccc(-c2oc(NC(=O)CSc3nncn3C)c(C#N)c2-c2ccc(OC)cc2)cc1	18µM*	3%	3%	-3%	-12%	-1%
COc1ccccc1NC=C1C(=O)OC(C)(C)OC1=O	?	9%	11µM*	0%	9%	-4%
O=C(c1cccc(S(=O)(=O)NCCOc2ccccc2)c1)N1CCN(c2ncccn2)CC1	23µM*	4%	4%	-6%	-37%	-5%
Nc1ccc(N(CCO)CCO)cc1	-2%	14%	4%	1%	/	1%
Cn1cnnc1SCC(=O)Nc1ccc2nc(SCc3ccccc3Cl)sc2c1	?	26%	17µM*	5%	-13%	16%
O=C(CSc1cccs1)Nc1cccc2ccccc12	?	?	13µM*	?	13µM*	?
CCc1nnc(NC(=O)CCC(=O)Nc2ccc(C)cc2)s1	23%	-4%	2%	5%	/	2%
O=C(c1ccc(S(=O)(=O)c2cccc(Cl)c2)c([N+](=O)[O-])c1)N1CCN(c2ccccn2)CC1	18µM*	-1%	6%	-13%	-85%	1%
CN(C)/C=C1\C(=O)N(c2ccc([N+](=O)[O-])cc2)N=C1c1ccccc1	?	5.6µM*	?	9.2µM*	?	?

High-throughput results as filed in PubChem.
